These results are taken from PubChem BioAssay (NCI).

The panel holds about 83,000 compounds, 20% with a hit somewhere; the sample as a whole holds those more often.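 48-hour exposure, single concentration, 96-well plates; percent growth endpoint where 0 means no net growth. Active: below 10.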 Unmarked numbers belong to inactive results. Calls of active or inactive are those of the source.

Some test systems named below: DU-145 prostate; K-562 leukemia; MALME-3M melanoma; MDA-MB-231 breast; RXF 393 renal; SF-268 CNS; SF-295 CNS; SF-539 CNS; UACC-257 melanoma; M14 melanoma; HCT-15 colon; HT29 colon; SNB-75 CNS; SNB-19 CNS; U251 CNS; PC-3 prostate; SK-MEL-5 melanoma; UACC-62 melanoma; LOX IMVI melanoma; SK-MEL-28 melanoma.
Holding throughout (assay): NCI-60 one-dose screen, 48 h (100 = growth as untreated, 0 = no growth, -100 = all killed)
Conditions in all cases: 10 µM unless noted

As to `C=C(C)[C@@H]1CC[C@]2(C(=O)O)CC[C@]3(C)[C@H](CC[C@@H]4[C@@]5(C)C[C@@H](CC#Cc6ccc(C(C)=O)s6)[C@H](O)C(C)(C)[C@@H]5CC[C@]43C)[C@@H]12`, the growth with DU-145 prostate is 57.2%; in the experiment on K-562 leukemia it was 34.7%; with MALME-3M melanoma it was 82.6%; in the experiment on MDA-MB-231 breast it was 91.9%; in the experiment on RXF 393 renal, 74.3%; in the experiment with SF-268 CNS, 61.6%. Moreover, the growth was 48.9% in the experiment with SF-295 CNS; 83.4% in the experiment on SF-539 CNS; 40.2% with UACC-257 melanoma; 76% in the experiment with M14 melanoma; 33.4% in the experiment with HCT-15 colon; 34.5% in the experiment on HT29 colon. Further, the growth with SNB-75 CNS was 71.1%; in the experiment on SNB-19 CNS, 75.7%; with U251 CNS, 32.3%; in the experiment on PC-3 prostate it was 26%; in the experiment on SK-MEL-5 melanoma it was 43.3%; with UACC-62 melanoma, 52.3%. In addition, the values for the growth in the experiment on LOX IMVI melanoma and in the experiment on SK-MEL-28 melanoma were 65% and 76.5%, respectively.

As for `CC(=O)O[C@@H]1CC2C(C)(C)CCCC2(C)C2=C1C(=O)C(C(C)C)=CC2=O` (stereo not given in full), the growth with DU-145 prostate is -19.2% (active); in the experiment on K-562 leukemia it was 6.8% (active); in the experiment with MALME-3M melanoma, -12.8% (active); in the experiment with MDA-MB-231 breast it was -15% (active); in the experiment on RXF 393 renal it was -57.8% (active); in the experiment with SF-268 CNS, 27.1%. The growth is -34.1% (active) in the experiment with SF-295 CNS; -39.3% (active) in the experiment on SF-539 CNS; -52% (active) in the experiment on UACC-257 melanoma; -60.9% (active) in the experiment on M14 melanoma; -8% (active) with HCT-15 colon; 0.85% (active) in the experiment with HT29 colon. For the same compound, the growth in the experiment on SNB-75 CNS was -11.8% (active); with SNB-19 CNS, 20.9%; in the experiment with U251 CNS, 3.62% (active); with PC-3 prostate, 12%; in the experiment on SK-MEL-5 melanoma it was -93.3% (active); in the experiment on UACC-62 melanoma, -64.4% (active). The growth in the experiment with LOX IMVI melanoma was 10.6%; in the experiment on SK-MEL-28 melanoma, -16.8% (active).

As to `O=c1c2cc(Br)cc(Br)c2nc(-c2ccc(Cl)cc2)n1/N=C\c1ccccc1F`, the growth was 96% in the experiment on DU-145 prostate; 72.1% with K-562 leukemia; 90.4% with MALME-3M melanoma; 55.1% with MDA-MB-231 breast; 72.9% in the experiment with RXF 393 renal; 73.3% in the experiment with SF-268 CNS. Moreover, the growth with SF-295 CNS is 29.8%; with SF-539 CNS it was 81.9%; in the experiment with UACC-257 melanoma, 89.9%; in the experiment with M14 melanoma, 81.8%; in the experiment with HCT-15 colon it was 88.3%; in the experiment on HT29 colon, 77.3%. In addition, the growth is 13.7% in the experiment on SNB-75 CNS; 68.8% in the experiment with SNB-19 CNS; 55.1% with U251 CNS; -87.1% (active) in the experiment on PC-3 prostate; 89.4% in the experiment with SK-MEL-5 melanoma; 70.7% in the experiment with UACC-62 melanoma. The growth is 70.3% with LOX IMVI melanoma and 98.4% in the experiment on SK-MEL-28 melanoma.

`CN1C(=O)N(C)C2C1NN=c1s/c(=C\c3ccc(Br)cc3)c(=O)n12` (stereo not given): the growth in the experiment on DU-145 prostate was 17.2%; with K-562 leukemia, 10.7%; in the experiment on MALME-3M melanoma, 67.7%; in the experiment on MDA-MB-231 breast, 66.1%; with RXF 393 renal, 9.08% (active); in the experiment on SF-268 CNS, 39.4%. Also, the growth with SF-295 CNS is 23.1%; in the experiment on SF-539 CNS, 7.53% (active); in the experiment with UACC-257 melanoma, 46%; with M14 melanoma, 32.8%; in the experiment on HCT-15 colon, 22.8%; in the experiment on HT29 colon, 10.7%. In addition, the growth in the experiment with SNB-75 CNS was 11.4%; in the experiment on SNB-19 CNS it was 34.9%; in the experiment with U251 CNS it was 29.3%; in the experiment with PC-3 prostate it was 18.3%; in the experiment on SK-MEL-5 melanoma it was 14%; with UACC-62 melanoma, 27.9%. Besides, the growth in the experiment with LOX IMVI melanoma is 35.8%; in the experiment with SK-MEL-28 melanoma, 71.1%.

Regarding `CCCNCCC(C)=O`, the growth in the experiment with DU-145 prostate is 122%; in the experiment on K-562 leukemia, 98.5%; in the experiment with MALME-3M melanoma, 121%; in the experiment on MDA-MB-231 breast, 113%; with RXF 393 renal, 127%; with SF-268 CNS it was 115%. The growth with SF-295 CNS was 97.1%; in the experiment with SF-539 CNS, 114%; in the experiment with UACC-257 melanoma it was 91.7%; with M14 melanoma, 105%; with HCT-15 colon, 111%; in the experiment with HT29 colon, 98.1%. In addition, the growth with SNB-75 CNS was 107%; with SNB-19 CNS it was 97.1%; with U251 CNS, 68.8%; in the experiment on PC-3 prostate, 97.1%; in the experiment with SK-MEL-5 melanoma, 115%; with UACC-62 melanoma, 98%. For the same compound, the growth is 94.5% in the experiment on LOX IMVI melanoma and 108% in the experiment with SK-MEL-28 melanoma.

Consider `COc1nccc2c(Sc3ccccc3)nc(N)nc12`, for which the growth in the experiment with DU-145 prostate was 104%; with K-562 leukemia it was 93%; in the experiment with MALME-3M melanoma it was 137%; in the experiment on MDA-MB-231 breast it was 100%; in the experiment on RXF 393 renal, 117%; in the experiment with SF-268 CNS, 105%. Moreover, the growth in the experiment with SF-295 CNS was 103%; in the experiment on SF-539 CNS, 119%; with UACC-257 melanoma it was 111%; with M14 melanoma, 118%; in the experiment with HCT-15 colon it was 100%; with HT29 colon, 108%. Further, the growth is 84.5% in the experiment on SNB-75 CNS; 117% with SNB-19 CNS; 110% in the experiment on U251 CNS; 84.7% in the experiment with PC-3 prostate; 99.2% in the experiment with SK-MEL-5 melanoma; 102% in the experiment with UACC-62 melanoma. In addition, the growth in the experiment on LOX IMVI melanoma was 107%; with SK-MEL-28 melanoma it was 106%.

With `Cc1cc(-c2ccc(N=Nc3c(S(=O)(=O)O)cc4cc(S(=O)(=O)O)cc(O)c4c3O)c(C)c2)ccc1N=Nc1c(S(=O)(=O)O)cc2cc(S(=O)(=O)O)cc(O)c2c1O`, the growth is 112% with DU-145 prostate; 125% with K-562 leukemia; 100% with MALME-3M melanoma; 107% with MDA-MB-231 breast; 80.1% with RXF 393 renal; 104% in the experiment with SF-268 CNS. For the same compound, the growth is 94.1% with SF-295 CNS; 101% with SF-539 CNS; 102% with UACC-257 melanoma; 103% with M14 melanoma; 109% in the experiment with HCT-15 colon; 103% in the experiment on HT29 colon. Besides, the growth with SNB-75 CNS was 82.4%; with SNB-19 CNS, 106%; with U251 CNS it was 101%; in the experiment with PC-3 prostate it was 93.6%; with SK-MEL-5 melanoma, 101%; in the experiment with UACC-62 melanoma, 114%. Moreover, the growth in the experiment with LOX IMVI melanoma was 107%; in the experiment with SK-MEL-28 melanoma it was 110%.
